Bioassay records from PubChem.
SF1 inhibitor: blocks the human nuclear receptor SF-1; Q13285; CHO-K1 Gal4-SF-1 LBD luciferase reporter; inhibition, % at 10 µM; 0.55% of 65,000 active;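 active means inhibition above the mean inhibition of all tested compounds plus 3 SD, cut at about 48% in these data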;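 further: 0% = SF-1 transfected cells with DMSO and 100% = mock-transfected cells lacking SF-1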
Target sequence (Q13285 whole entry, looked up, the tested form may be a part): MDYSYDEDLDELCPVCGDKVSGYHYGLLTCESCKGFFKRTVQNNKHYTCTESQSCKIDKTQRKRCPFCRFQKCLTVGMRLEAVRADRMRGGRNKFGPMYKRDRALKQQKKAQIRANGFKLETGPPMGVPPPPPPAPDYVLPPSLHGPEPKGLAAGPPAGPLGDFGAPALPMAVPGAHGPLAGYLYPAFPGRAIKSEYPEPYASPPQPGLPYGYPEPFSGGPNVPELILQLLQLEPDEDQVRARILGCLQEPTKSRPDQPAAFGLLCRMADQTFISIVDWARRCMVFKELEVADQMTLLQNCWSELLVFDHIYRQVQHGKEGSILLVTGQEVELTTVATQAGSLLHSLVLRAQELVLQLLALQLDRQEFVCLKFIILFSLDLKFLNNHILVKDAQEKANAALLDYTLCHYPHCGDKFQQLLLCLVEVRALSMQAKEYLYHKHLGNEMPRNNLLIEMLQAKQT
* marks the source's active call; other numbers are inactive results. Shown is part of a subset that was picked to be rich in hits.

Results for CCOC(=O)Cc1cn2c(=O)cc(CSCC(=O)Nc3ccc(C)c(C)c3)nc2s1 ?
SF1 inhibitor: -4.7

How did Cc1c(NC(=O)c2cc(=O)[nH]c(=O)[nH]2)c(=O)n(-c2ccccc2)n1C do in these assays?
SF1 inhibitor: -3.2

How did Nc1nc(Cl)nc2c1ncn2[C@H]1C[C@H](O)[C@@H](CO)O1 do in these assays?
SF1 inhibitor: 79.3*

Results for CC(NC(=O)c1ccco1)C(=O)OCc1cccc(Cl)c1 (centres undefined) ?
SF1 inhibitor: -7.6

How did CCCC(c1nnnn1CCOC)N1CCN(c2cccc(OC)c2)CC1 (centres undefined) do in these assays?
SF1 inhibitor: -0.4

What do the screens show for `CC1CC(C)CN(C(=O)CSc2nnc(-c3ccc(Cl)s3)o2)C1` (centres undefined)?
SF1 inhibitor: 5.1

Results for Cc1ccc(N2C(=O)Nc3ccc(Br)cc3C2(O)C(=O)NCCCN(C)C)cc1C (centres undefined) ?
SF1 inhibitor: 7.6

How did Cc1ccc(-c2csc3n[nH]c(=S)n23)cc1 do in these assays?
SF1 inhibitor: -0.2

How did CC(C)(C)NC(=O)CSc1nnc(Cc2ccc3c(c2)OCO3)n1C1CCCCC1 do in these assays?
SF1 inhibitor: 5.7

What do the screens show for `COC(=O)c1cc(OC)c(OCc2cc(C(=O)OC)oc2C)c(OC)c1`?
SF1 inhibitor: 3.2

Results for CC1(C)COCN1S(=O)(=O)c1ccc(C(=O)Nc2nnc(-c3ccc(Cl)s3)o2)cc1 ?
SF1 inhibitor: 64.9*

Results for COCCN(CC(=O)Nc1ccc(F)cc1)S(=O)(=O)c1ccc(S(=O)(=O)N2CCCC2)cc1 ?
SF1 inhibitor: 2.7

What do the screens show for `COC(=O)Cn1c(C)nc2c(sc3nc(C)cc(C)c32)c1=O`?
SF1 inhibitor: -50.1

Results for Cc1ccc2cc(C(c3nnnn3Cc3ccccc3)N3CCN(c4ccccc4)CC3)c(=O)[nH]c2c1 (centres undefined) ?
SF1 inhibitor: -5.4

How did O=C(NCC(=O)N(Cc1cccs1)C(C(=O)NC1CCCC1)c1ccco1)c1cccs1 (centres undefined) do in these assays?
SF1 inhibitor: -3.9

Results for CCOC(=O)N1CCC(Nc2nc3ccccc3nc2NS(=O)(=O)c2ccc(Cl)cc2)CC1 ?
SF1 inhibitor: -53.5

What do the screens show for `COC(=O)C1=CN(C2CC2)C=C(C(=O)OC)C1c1ccccc1OC`?
SF1 inhibitor: -6.1

Results for Fc1ccc(Cn2nnnc2CN2CCc3ccccc3C2)cc1 ?
SF1 inhibitor: 18.7

Results for COc1ccc(-c2cc(C(F)(F)F)nc(SCC(=O)Nc3cc(C)on3)n2)cc1OC ?
SF1 inhibitor: 22.8

Results for C=CCn1c(SCc2c(C)noc2C)nc2cc(C(=O)O)ccc2c1=O ?
SF1 inhibitor: -17.2

Results for CN(C)CCN1C(=O)C(=O)/C(=C(/O)c2ccccc2)C1c1ccccc1F (centres undefined) ?
SF1 inhibitor: -2.2

How did Cc1cc(=O)[nH]c(N2CCN(Cc3ccccc3)CC2)n1 do in these assays?
SF1 inhibitor: -5.1

Results for CCN(C(=O)c1ccc(C(C)(C)C)cc1)c1nnc(Cn2nnc3ccccc32)s1 ?
SF1 inhibitor: 68.6*

How did CN1/C(=C/C(=O)c2nc(S(C)(=O)=O)ncc2Cl)C(C)(C)c2ccccc21 do in these assays?
SF1 inhibitor: 60.6*

How did COc1cccc(C(=O)Nc2ccc(NC(C)=O)cn2)c1 do in these assays?
SF1 inhibitor: -35.1

Results for Cc1onc(-c2ccccc2Cl)c1-c1nc(-c2ccccn2)no1 ?
SF1 inhibitor: -6.9

Results for COc1ccc(C(CCc2ccc(C)o2)NC(=O)Nc2ccc(OC)cc2OC)cc1 (centres undefined) ?
SF1 inhibitor: 5.9

How did COc1cc2c(cc1NC(=O)CSCC(=O)O)oc1ccccc12 do in these assays?
SF1 inhibitor: 3.6

What do the screens show for `Cc1csc(NC(=O)c2ccoc2C)n1`?
SF1 inhibitor: -56.1

What do the screens show for `c1ccc(CN2CCN(c3ncnc4c3[nH]c3ccccc34)CC2)cc1`?
SF1 inhibitor: 49.7*

How did COc1ccc2sc(NC(C)=O)nc2c1 do in these assays?
SF1 inhibitor: -49.5

How did C=C(C)CSC1=C(C#N)C(c2ccccc2)CC(=O)N1 (centres undefined) do in these assays?
SF1 inhibitor: 10.0

How did CCOc1ccc(NS(=O)(=O)c2ccc(SC)cc2)cc1 do in these assays?
SF1 inhibitor: 0.5

How did COc1ccccc1-n1nnnc1SCC(=O)Nc1cc(C)on1 do in these assays?
SF1 inhibitor: 2.6

Results for Fc1ccc(Nc2nc(N3CCOCC3)c3ccccc3n2)cc1 ?
SF1 inhibitor: 19.2

Results for CC(C)Oc1ccc(NC(=O)Oc2ccccc2)cc1 ?
SF1 inhibitor: -52.1

What do the screens show for `CCCCOC(=O)C(C)c1c(C)[nH]c(=S)[nH]c1=O` (centres undefined)?
SF1 inhibitor: -5.1

What do the screens show for `CCN(CC)CCNC(=O)C1c2cc(OC)c(OC)cc2C(=O)N2CCc3ccccc3C12` (centres undefined)?
SF1 inhibitor: -15.2

How did Cc1ccc2[nH]c3c(N4CCCCCC4)ncnc3c2c1 do in these assays?
SF1 inhibitor: 73.7*

How did CS(=O)c1nc(-c2ccc(Br)cc2)cc(-c2ccccc2)c1C#N (centres undefined) do in these assays?
SF1 inhibitor: 61.1*

What do the screens show for `Cc1ccccc1NC(=O)C1CC(=O)N(c2ccccc2F)C1` (centres undefined)?
SF1 inhibitor: 15.7

Results for COc1ccc(OC)c(-n2nnnc2SCC(=O)Nc2ccc(C(=O)N3CCCCC3)cc2)c1 ?
SF1 inhibitor: 13.5

What do the screens show for `COc1ccc(C(=O)Nc2ccccc2-c2nnn(CC(=O)NCc3ccco3)n2)cc1`?
SF1 inhibitor: 7.6

What do the screens show for `Cc1ccc(S(=O)(=O)N(Cc2nccn2C)C(C)C)cc1`?
SF1 inhibitor: 8.9

Results for CCN1CCN(CNC(=O)c2cnccn2)CC1 ?
SF1 inhibitor: -1.2

How did COc1nc(Nc2nc3ccccc3c(=O)[nH]2)nc2ccc(C)cc12 do in these assays?
SF1 inhibitor: 76.3*

How did COc1ccccc1NC(=O)C1C2C=CC3(CN(Cc4cccnc4)C(=O)C13)O2 (centres undefined) do in these assays?
SF1 inhibitor: 13.1

What do the screens show for `CCCS(=O)(=O)c1nnnn1-c1cccc(OC)c1`?
SF1 inhibitor: 58.4*

How did CCOC(=O)N1CCN(S(=O)(=O)c2c(C)[nH]c(=O)[nH]c2=O)CC1 do in these assays?
SF1 inhibitor: -4.6

How did COC(=O)Sc1nnc(-c2ccc(Br)cc2)o1 do in these assays?
SF1 inhibitor: 4.4

How did CCN(CC)C(=O)CSc1ncnc2c(-c3cccs3)nsc12 do in these assays?
SF1 inhibitor: -68.4

How did CCOC(=O)c1cnc(-n2nc(C)cc2C)nc1NC1CCCCC1 do in these assays?
SF1 inhibitor: 86.9*

What do the screens show for `CCOC(=O)c1cnc(-n2nc(C)cc2C)nc1Nc1ccc2c(c1)OCO2`?
SF1 inhibitor: 5.9

How did Cc1ccccc1-c1nnc(-c2ccc(Br)cc2)o1 do in these assays?
SF1 inhibitor: -76.8

How did c1ccc(-n2ncc3c(NCc4ccco4)ncnc32)cc1 do in these assays?
SF1 inhibitor: -77.4

How did COc1ccc(-c2cc3nc4n(c(=O)c3s2)CCC4)cc1 do in these assays?
SF1 inhibitor: 78.2*

Results for Cc1ccccc1-n1c(=O)cc(N2CCCCCC2)[nH]c1=O ?
SF1 inhibitor: -6.6

Results for Cc1ccc2oc3c(c(=O)c2c1)C(c1cccc(O)c1)N(c1ccccn1)C3=O (centres undefined) ?
SF1 inhibitor: 17.3
